# HT1080 IDH1KD tx: toxicity to HT-1080 IDH1 knockdown cells (counter line) | HT-1080 IDH1 knockdown viability, ATP luminescence, 48 h | Potency, µM (doses to about 46.1 µM), for the others: top-dose activity, negative = toxicity, most hits filed as cytotoxic | actives 2% (n = 360,000);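 also: potency is read from the fitted curve at half-maximal effect; 0% = DMSO wells and -100% = cell-free medium wells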
#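 Viability of IDH1-knockdown HT-1080 fibrosarcoma cells was assessed by CellTiter-Glo after 48 h at 37 °C with titrated compound; concentration-effect curves were classified by fit quality and response size.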
# ALOX12 inh: blocks human arachidonate 12S-lipoxygenase. P18054. purified 12hLO, xylenol orange hydroperoxide absorbance. Potency, µM (top dose mostly 108 µM), for inactives: at the highest dose activity change, negative = inhibition, most hits filed as inhibitors. actives 1.1% (n = 580,000). AID 1671190; also: potency is read from the fitted curve at half-maximal effect
# Target sequence (P18054 whole entry, looked up): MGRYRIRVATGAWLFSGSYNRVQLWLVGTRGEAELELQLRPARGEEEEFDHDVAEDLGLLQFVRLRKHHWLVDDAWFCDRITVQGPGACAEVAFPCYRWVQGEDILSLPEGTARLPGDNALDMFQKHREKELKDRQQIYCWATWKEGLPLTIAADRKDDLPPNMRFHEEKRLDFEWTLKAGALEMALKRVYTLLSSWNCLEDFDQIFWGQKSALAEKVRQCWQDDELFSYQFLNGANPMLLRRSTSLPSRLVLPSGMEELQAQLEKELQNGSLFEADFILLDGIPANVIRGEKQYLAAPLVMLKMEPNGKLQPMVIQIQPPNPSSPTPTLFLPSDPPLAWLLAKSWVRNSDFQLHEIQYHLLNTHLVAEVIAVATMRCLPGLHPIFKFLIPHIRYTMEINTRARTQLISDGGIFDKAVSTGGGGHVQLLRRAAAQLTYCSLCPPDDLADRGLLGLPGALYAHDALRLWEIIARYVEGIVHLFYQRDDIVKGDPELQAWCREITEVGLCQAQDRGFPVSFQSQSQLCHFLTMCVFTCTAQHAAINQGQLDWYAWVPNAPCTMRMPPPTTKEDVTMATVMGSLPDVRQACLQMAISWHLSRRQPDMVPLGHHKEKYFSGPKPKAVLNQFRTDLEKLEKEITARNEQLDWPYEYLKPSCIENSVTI
#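 Purified human 12hLO (150 nM final) in 25 mM Hepes, 0.01% Triton X-100, pH 7.0 was preincubated 15 min at room temperature with compound. Then 40 uM arachidonic acid was added, 30 min. Hydroperoxide was read by Fe-XO absorbance ratio 573/405 nm.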
# IL1B secr inh: inflammasome signaling inhibition, IL-1 beta readout | activity change, % at 57.5 µM | AID 743279 | actives 4.7% (n = 360,000) | THP-1 LPS/ATP IL-1B secretion, AlphaLISA, 16 h; stronger effect = lower value; in the data active = activity change below about -50%; inconclusive = mostly about -30% to -49%
#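 THP-1 cells pretreated 1 hr with compounds (up to 57.5 uM final), then stimulated with LPS (250 ng/mL final) plus ATP (1.25 mM final); secreted IL-1B measured by AlphaLISA after 16 hr, decreased signal indicating inhibition.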
# TDP1 cell noCPT: qHTS for Inhibitors of human tyrosyl-DNA phosphodiesterase 1 (TDP1): qHTS in cells in absence of CPT | AID 686978, 2013 | DT40 Tdp1-/- hTDP1 cells, no CPT, ATP luminescence, 48 h | Potency, µM (doses to about 46.2 µM), without a hit: top-dose activity change, negative = growth inhibition, hits mostly inhibitors | actives 15% (n = 420,000); also: potency is read from the fitted curve at half-maximal effect; nearly all actives have a fitted effect of over 55% in size
#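 Cells were dispensed at 400 per well, compounds added by pin tool, plates incubated ≥48 hr at 37 °C, then CellTiter-Glo added for 30 min at room temperature before luminescence reading. Line: DT40 Tdp1-/- complemented with hTDP1; camptothecin omitted.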
# HT1080-NT tox: kills 2HG-producing HT-1080-NT fibrosarcoma cells; HT-1080-NT fibrosarcoma viability, CellTiter-Glo ATP luminescence, 48 h; Potency, µM (top dose mostly 46.1 µM), without a hit: at the highest dose activity, negative = less viability, hits mostly cytotoxic; actives 1.6% (n = 360,000); AID 686970;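 also: NT is the 2HG producing partner of a matched IDH1 knockdown line; potency is read from the fitted curve at half-maximal effect; 0% = DMSO-treated cells and -100% = media-only wells without cells; nearly all actives have a fitted effect of over 55% in size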
#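 750 cells/well, RPMI + 5% FBS; 2 h settle, compound pin-transfer, 48 h at 37 degrees C. CellTiter-Glo 10 min RT, luminescence. Normalized to DMSO and media-only wells.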
# DT40 TDP1 CPT: growth inhibition of DT40 Tdp1-/-;hTDP1 cells with camptothecin (screen for TDP1 inhibitors). chicken DT40 Tdp1-/-;hTDP1 cells + 20 nM CPT, ATP luminescence, 48 h. Potency, µM (highest dose often 46.2 µM), inactives show at the top dose activity change, negative = growth inhibition, usual class: inhibitors. actives 12% (n = 420,000). AID 686979; also: potency is read from the fitted curve at half-maximal effect; nearly all actives have a fitted effect of over 55% in size
#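 Chicken DT40 Tdp1-/- cells stably complemented with human TDP1 were seeded at 400 cells/well in medium containing 20 nM camptothecin, exposed to pin-transferred compounds, and grown at 37 °C for at least 48 hr. Viability was read as ATP luminescence.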
# Active calls of the source: *; ? = inconclusive; . = no result shown; ! = repeats disagree; [ ] = dose if it differs, or a comment. Shown is part of a subset that was picked to be rich in hits. Unless noted, calls follow the shape of the dose curve; as a rule, active = well fitted curve in the direction sought with a large enough effect; inconclusive = small, poorly fitted or top-dose-only effect, or another doubt; inactive = no such curve, though single readings can be large; an effect the other way counts as inactive or inconclusive. Unless noted, % is scaled to controls: 0 for no effect and ±100 for the full control effect.
SMILES,HT1080 IDH1KD tx,ALOX12 inh,IL1B secr inh,TDP1 cell noCPT,HT1080-NT tox,DT40 TDP1 CPT
COc1ccc2ccc(O)c(CN3CC=C(c4ccccc4)CC3)c2c1,-4%,?,-16,18µM*,-4%,?
COc1ccc(C(C)=O)cc1CN1CC=C(c2ccccc2)CC1,0%,.,21,?,11%,?
COc1cccc(CN2CCCCCCNC(=O)[C@@H]3CCC[C@@H]32)n1,.,281%,.,.,.,.
CN(C)S(=O)(=O)c1cccc(C(=O)N2CCC(C(=O)O)(c3ccccc3)CC2)c1,21%,0%,-1,-4%,18%,6%
COc1cccc(/C=C/c2nc3ccccc3c(=O)n2-c2ccc(Cl)cc2)c1OC,.,-25%,.,?,.,15µM*
Cc1nc(-c2ccc(C(F)(F)F)cc2)cc([C@H]2CN3CC[C@H]2C[C@@H]3CNC(=O)c2ccccc2C(=O)O)n1,.,-7%,.,.,.,.
CC(C)n1c(N2CCN(S(=O)(=O)c3cccc([N+](=O)[O-])c3)CC2)nc2ccccc21,-26%,-1%,-72*,12µM*,-24%,?
COc1ccc(/C=C/C(=O)c2ccccc2)cc1COc1ccc(F)cc1,?,19%,-52*,21µM*,?,?
CC12CCC3C(CC=C4CC(O)CCC43C)C1C/C(=C\c1cccc(F)c1)C2=O (configuration not stated),?,17%,4,15µM*,?,?
O=C(NCCCN1CCCC1)c1ccc2c(c1)N(Cc1cccc(Cl)c1)C(=O)c1ccccc1S2=O (configuration not stated),?,-18%,-16,?,16µM*,?
Cc1nc(-c2ccc(N(C)C)cc2)cc([C@H]2CN3CC[C@H]2C[C@@H]3CNC(=O)C(C)(C)C)n1,.,83%[176 µM],.,.,.,.
CN(C)C1C(=O)C(C(N)=O)=C(O)[C@@]2(O)C(=O)C3=C(O)c4c(O)cccc4[C@@](C)(O)C3[C@H](O)C12 (some centres not stated),.,.,.,-70%,.,8.4µM*
CC1C(OC(=O)CCC(=O)NC(C)(C)CO)O[C@H]2OC3(C)CC[C@H]4[C@H](C)CCC1C24OO3 (some centres not stated),10µM*,-2%,-68*,0.037µM*,?,0.82µM*
COc1cccc(CCNCc2cccc(C(F)(F)F)c2)c1,-16%,?,-136*,?,-21%,-1%
CC(=O)Nc1ccccc1C(=O)OCC(=O)c1ccc2c(c1)OCCO2,13%,2%,9,-2%,11%,5%
CN(C)P(=NC(=S)c1cccn1C)(N(C)C)N(C)C,-26%,40µM*,3,4.1µM*,?,8.2µM*
CSc1ncc(CN2CCCC(C(=O)c3cccc(Cl)c3)C2)cn1 (configuration not stated),-2%,-14%,-13,?,-7%,21µM*
COc1ccccc1-c1cc([C@H]2CN3CC[C@H]2C[C@@H]3COC(=O)Nc2ccc(C(C)C)cc2)nc(C)n1,.,45µM*,.,.,.,.
CC(Cc1ccccc1)NC(=O)c1ccc(N)cc1 (configuration not stated),11%,-9%,-4,-8%,17%,9%
CC(C)Cn1cc(C(=O)NCC2CCCN2C)c2ccccc21 (configuration not stated),.,-2%,.,.,.,.
S=C(NCCc1ccccc1)N1Cc2ccccc2-n2nncc2C1,-11%,-3%,52,21µM*,-17%,?
CCC1C(c2ccccc2)NC(c2ccccc2)CC1(O)c1ccc(F)cc1 (configuration not stated),?,-7%,-16,23µM*,0%,?
Cc1nc(-c2ccccc2Br)cc([C@H]2CN3CC[C@H]2C[C@@H]3CNC(=O)Nc2ccccc2)n1,.,11µM*,.,.,.,.
C=C1C[C@H]2[C@H]3CCC(=O)[C@@]3(C)CC[C@@H]2[C@@]2(C)C=CC(=O)C=C12,.,0%[57.4 µM],.,.,.,.
CC(=O)O[C@@]12CO[C@@H]1C[C@@H](O)[C@@]1(C)C(=O)[C@H](O)C3=C(C)[C@@H](OC(=O)[C@H](O)[C@@H](NC(=O)c4ccccc4)c4ccccc4)C[C@@](O)([C@@H](OC(=O)c4ccccc4)C12)C3(C)C (some centres not stated),0.013µM*,21%,30,0.065µM*,0.21µM*,0.046µM*
SMILES,HT1080 IDH1KD tx,ALOX12 inh,IL1B secr inh,TDP1 cell noCPT,HT1080-NT tox,DT40 TDP1 CPT
Cc1ncc2c(n1)C[C@@H]1CC[C@H]2N1C(=O)CCC1CCCC1,.,17%,.,.,.,.
C[C@H]1[C@H](OC(=O)CCC(=O)NCc2ccc(C(=O)O)cc2)O[C@@H]2O[C@@]3(C)CC[C@H]4[C@H](C)CC[C@@H]1C24OO3,8.2µM*,.,-8,0.026µM*,?,0.26µM*
COc1ccc(OC)c(C(Nc2ccccc2)P(=O)(OC(C)C)OC(C)C)c1 (configuration not stated),0%,0%,8,16µM*,-5%,?
COc1ccc(CNCCc2ccc(Cl)cc2Cl)cc1,9%,8%,-3,-21%,2%,-1%
CC1=CC(=C2C(=O)NC(=O)NC2=O)C=C(C(F)(F)F)N1Cc1ccccc1,?,-20%,10,18µM*,?,?
N#Cc1cccc(NC(=O)c2sc3nc4c(cc3c2N)N2CCC4CC2)c1,.,-27%,.,13µM*,.,4.1µM*
CC[C@H]1CN2CC[C@H]1C[C@@H]2CNC(=S)Nc1ccc(C)cc1Br,.,-10%[176 µM],.,.,.,.
O=C1NC2C(=CC(O)C(O)C2O)c2cc3c(cc21)OCO3 (configuration not stated),1.2µM*,8%,-101*,0.29µM*,?,0.41µM*
C[C@]12CC[C@H](O)CC1=CC[C@H]1[C@H]3CCC(=O)[C@@]3(C)CC[C@@H]12,.,0%[57.4 µM],.,.,.,.
